This is a sample that favours compounds with a hit; in the whole collection about 8% have one here.
MCF10A rereplic: inducers of DNA re-replication in MCF 10A breast cells. Potency, µM (highest dose often 46.1 µM), actives largely listed as activators. 350,000 tested, 2.9% active. MCF 10A DNA re-replication, Hoechst nuclear intensity, 48 h; also: nearly all actives have a fitted effect of over 50% in size
HT1080 IDH1KD tx: toxicity to HT-1080 IDH1 knockdown cells (counter line) | HT-1080 IDH1 knockdown viability, ATP luminescence, 48 h | Potency, µM (titrated, usually from 46.1 µM), actives largely listed as cytotoxic | AID 686971 | 360,000 tested, 2% active
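Assay cells: HT-1080 with IDH1 knockdown, 750 per well, RPMI/5% FBS. Exposure: 48 h at 37 °C following 2 h pre-incubation. Read: CellTiter-Glo luminescence; fitted concentration-response, curve class assigned.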
KB-V1 cytotox: KB-V1 MDR subline cytotoxicity; KB-V1 MDR cells viability, CellTiter-Glo, 72 h; Potency, µM (titrated, usually from 46.1 µM), actives largely listed as cytotoxic; 400,000 tested, 3.4% active; AID 1347076; also: nearly all actives have a fitted effect of over 60% in size
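Compound-treated KB-V1 multidrug-resistant cells, 72 h, 37 degrees C; viability by CellTiter-Glo. Fitted qHTS curves give the values.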
KB-3-1 cytotox: KB-3-1 parental cell cytotoxicity. KB-3-1 viability, CellTiter-Glo ATP luminescence, 72 h. Potency, µM (highest dose often 46.1 µM), usual class: cytotoxic. 400,000 tested, 1.4% active. AID 1347075; also: nearly all actives have a fitted effect of over 60% in size
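Cytotoxicity measured as CellTiter-Glo luminescence after 72 h at 37 C. Compound titrations were pinned onto drug-naive KB-3-1 parental adenocarcinoma cells grown in DMEM with 10% FBS, and normalized data fitted to concentration-response curves.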
SW480 rereplic: induces DNA re-replication in SW480 colon adenocarcinoma cells; SW480 DNA re-replication, Hoechst DNA content imaging, 48 h; Potency, µM (titrated, usually from 46.1 µM), actives largely listed as activators; 340,000 tested, 1.8% active; also: nearly all actives have a fitted effect of over 55% in size
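Image-based DNA-content assay: after two days of treatment, nuclei were labelled with the DNA dye Hoechst and imaged, and hits were compounds raising the count of nuclei showing high fluorescence intensity.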
HT1080-NT tox: kills 2HG-producing HT-1080-NT fibrosarcoma cells | 360,000 tested, 1.6% active | Potency, µM (highest dose often 46.1 µM), actives largely listed as cytotoxic | AID 686970 | HT-1080-NT fibrosarcoma viability, CellTiter-Glo ATP luminescence, 48 h;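 also: NT is the 2HG producing partner of a matched IDH1 knockdown line; nearly all actives have a fitted effect of over 55% in size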
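Compounds were tested in concentration-response format on HT-1080-NT cells for 48 hours at 37 degrees C. Cell viability came from CellTiter-Glo luminescence; curves were classified by r2, response magnitude and activity.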
A number is an active result; n = inactive; u = inconclusive; x = no result shown; [ ] = dose if it differs, or a comment. Calls follow the shape of the dose curve; as a rule, active = well fitted curve in the direction sought with a large enough effect; inconclusive = small, poorly fitted or top-dose-only effect, or another doubt; inactive = no such curve, though single readings can be large; an effect the other way counts as inactive or inconclusive.

SMILES	MCF10A rereplic	HT1080 IDH1KD tx	KB-V1 cytotox	KB-3-1 cytotox	SW480 rereplic	HT1080-NT tox
Cc1ccc(S(=O)(=O)O/N=C2\CCCc3ccccc32)cc1	u	n	n	n	n[9.22 µM]	n
CC(=NNC(=S)N1CCC1)c1ccccn1	u	u	u	u	n	n
CC(=O)c1ccc(N2CCN(S(=O)(=O)c3ccc4c(c3)CC(C)N4C(=O)C3CC3)CC2)cc1 (stereo not given)	n	n	n	u	u	n
O=[N+]([O-])c1cc(-c2nc(-c3ccccc3)no2)ccc1NC1CCCCC1	x	x	u	n	x	x
O=C1c2ccccc2CN2C(=O)c3ccccc3CN12	n	n	n	n	n	n
Cc1c(NC(=O)c2nc3ccccc3nc2N2CCCCC2)cccc1[N+](=O)[O-]	x	x	n	n	x	x
N#CC1=C(N)CCC1	x	x	n	n	x	x
CCn1nc(C)c(Br)c1C(=O)Sc1ccccc1Cl	18µM	u	n	n	n	16µM
COc1cccc(C(=O)Nc2ccccc2)c1	n	n	n	n	n	n
CCn1c(/C=C/c2c(C)n(CC)c3ccccc23)nc2ccccc2c1=O	u	n	1.64µM	n	n	n
O=C(NCc1ccc(Cl)cc1)C1CCN(c2cnccn2)CC1	u	n	n	n	n	n
O=S(=O)(Nc1nc2ccccc2nc1N1CCc2ccccc2C1)c1ccc(Br)cc1	15µM	u	n	u	n	n
Cc1ccc(CNc2ccc3c(c2)OCO3)cc1	23µM	u	u	u	23µM	u
Cc1cc(C(C)(C)C)ccc1OCCCCN1CCCC1	13µM	n	n	n	n	n
COc1ccc(C2CC(=O)c3cnn(-c4nc(C)cc(C)n4)c3C2)cc1 (stereo not given)	0.82µM	u	u	n	u	u
Cc1cc(C(=O)C(=O)Nc2nnc(C(C)C)s2)c(C)n1-c1ccccc1	x	x	n	n	x	x
CCCCc1c(-c2ccccc2)ncn1CCc1ccccc1OC	x	u	10µM	u	x	u
C(=C\c1ccccc1)/CN1CCN(C(c2ccnc3ccccc23)c2nnnn2C2CCCC2)CC1 (stereo not given)	x	u	15µM	n	x	n
Cc1ccccc1/C=C\c1nc2ccccc2c(=O)[nH]1	u	16.4µM	u	u	u	16.4µM
Cn1c(=NC(=O)C2=NNC(=O)CC2)sc2ccccc21	n	n	1.5µM	3.3µM	n	n
O=c1[nH]c2cc([N+](=O)[O-])ccc2c2ccc([N+](=O)[O-])cc12	n	n	n	n	n	n
CN(CC(=O)NC1CCN(Cc2ccccc2)CC1)S(=O)(=O)c1ccc(Br)s1	n	n	u	23.1µM	n	n
Cc1nc(Cc2nnc(SCC(=O)N3CCN(c4ccc(O)cc4)CC3)o2)cs1	n	n	n	n	2.1µM	n[9.24 µM]
O=C(CSc1nnc(CNC(=O)c2c(F)cccc2Cl)o1)Nc1ccccc1F	x	x	n	n	x	x
COc1cc(CCC(=O)Nc2c(C(=O)N3CCN(c4ccccc4)CC3)oc3ccccc23)on1	n	n	n	n	n	n
SMILES	MCF10A rereplic	HT1080 IDH1KD tx	KB-V1 cytotox	KB-3-1 cytotox	SW480 rereplic	HT1080-NT tox
COc1ccc(NC(=O)C(=O)N/N=C\c2ccc(CNC(=O)C(=O)Nc3ccc(C)c(C)c3)o2)c(OC)c1	u	n	u	13µM	2.9µM	n
COc1ccc(C(=O)CSc2nnc(-c3ccco3)c(-c3ccco3)n2)cc1	n	n	n	u	6.5µM	n
COc1ccc(NC(=O)c2cc3ccccc3oc2=O)cc1	x	n	n	n	x	n
Cc1ccc(S(=O)(=O)Nc2ccccc2CNc2cccc(C)n2)cc1	n	n	5.8µM	n	n	n
COc1ccc(CCNC(=O)c2ccc(-n3c(C)cc4c3CCC(C)C4)cc2)cc1OC (stereo not given)	x	x	n	n	x	x
Cc1ccccc1NS(=O)(=O)c1ccc(F)cc1	n	n	n	n	n	n[9.24 µM]
COc1ccc(-c2cc(C(F)(F)F)nc(-n3cc(Cl)cn3)n2)cc1	u	n	23µM	n	u	u
CCc1ccc(NC(=O)c2cc(=O)c3ccc(C)c(C)c3o2)cc1	x	x	5.8µM	n	x	x
CC12CCC(C(=O)Nc3ccccc3Cl)(C(Br)C1=O)C2(C)C (stereo not given)	u	n	13µM	n	n	n
CCc1ccccc1NC(=O)Cn1nc(-c2cc(C)ccc2C)c2c(c1=O)CCCC2	x	x	n	n	x	x
O=C(COc1ccccc1)N1CCN(S(=O)(=O)c2ccc(Br)cc2)CC1	n	n	n	n	n	n
C=CCn1c(O)c(N=NC(=S)Nc2ccccc2F)c2cc(S(=O)(=O)N3CCOCC3)ccc21	n	u	u	u	n	u
O=C(CN1C(=O)CNC1=O)Nc1cc(Cl)cc(Cl)c1	n	n	n	n	n	n
O=C(CCNC(=O)c1ccc([N+](=O)[O-])cc1)NCCc1ccccc1	n	n	n	n	n	n
CCN(Cc1ccccc1)c1ccc(/C=C/c2nccc3ccccc23)cc1	x	x	n	n	x	x
CCOC(=O)c1cccc(NC(=O)CN2CCN(c3ccc(OC)cc3)CC2)c1	n	n	21µM	n	n	n
Cc1ccc(C)c(CSc2nc3[nH]ncc3c(=O)[nH]2)c1	u	1.8µM	0.52µM	1.2µM	3.7µM	1.3µM
Cc1cc(C)cc(NC(=O)Cn2nnc(C(=O)NCc3ccc(F)cc3)c2N)c1	u	n	n	n	29.1µM	n
CC1=CC(C)(C)Nc2ccc(OC(=O)c3ccco3)cc21	4.1µM	u	n	n	18µM	2.8µM
CCOc1ccc(C2c3c(oc4ccccc4c3=O)C(=O)N2Cc2ccc3c(c2)OCO3)cc1 (stereo not given)	x	x	n	n	x	x
O=C(c1ccc(Cn2c(=S)[nH]c3ccc(N4CCOCC4)cc3c2=O)cc1)N1CCN(c2ccc(F)cc2)CC1	4.6µM	n	u	n	n	n
COc1cc(-c2nc(Cn3nnc(C(=O)Nc4ccccc4C)c3C)c(C)o2)cc(OC)c1OC	x	x	n	n	x	x
